Activity calls are given as the source filed them.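 How the source made its calls: active means inhibition above the hit cutoff set in the earlier primary screen (cut at about 27% in these data); inactive means the rest.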
Biological target: Protein phosphatase methylesterase 1 (Homo sapiens) (UniProt Q9Y570)
Test: human PME-1 methylesterase inhibition confirmation – biochemical, fluorescence polarization, FP-Rh probe, triplicate (AID 2171);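 further: 0% = enzyme with DMSO and 100% = wells lacking PME-1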
Conditions: recombinant PME-1, FP-Rh probe fluorescence polarization; at 5.9 µM; active compounds read high

Sequence of Protein phosphatase methylesterase 1 (Homo sapiens) (Q9Y570 whole entry, looked up): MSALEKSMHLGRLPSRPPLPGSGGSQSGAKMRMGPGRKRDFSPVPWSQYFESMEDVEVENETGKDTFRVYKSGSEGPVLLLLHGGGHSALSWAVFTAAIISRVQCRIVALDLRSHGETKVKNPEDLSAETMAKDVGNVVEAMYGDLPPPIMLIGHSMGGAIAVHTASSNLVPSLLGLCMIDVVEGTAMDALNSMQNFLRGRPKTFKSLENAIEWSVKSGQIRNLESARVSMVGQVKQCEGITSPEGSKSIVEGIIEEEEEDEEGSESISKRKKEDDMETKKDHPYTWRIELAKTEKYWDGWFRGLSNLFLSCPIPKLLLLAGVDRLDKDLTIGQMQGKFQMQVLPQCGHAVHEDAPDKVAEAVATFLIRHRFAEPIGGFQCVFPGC

inhibition, active:
CC(C)NC(=S)N=Nc1c(O)[nH]c2ccc(C(C)C)cc12 34.8%, CCCCn1c(/C=N/Nc2nc3ccccc3[nH]2)nc2ccccc21 61.3%, CCn1cc(C(=O)NCCCN2CC(C)CC(C)C2)c(=O)c2cc(S(=O)(=O)N(C)C3CCCCC3)ccc21 (stereo not given) 35.6%, COc1ccc(/C=C2\Sc3ccc(C(=O)N4CCN(Cc5ccccc5)CC4)cc3N(C)C2=O)cc1OC 46.9%, O=c1[nH]c(C2CCN(S(=O)(=O)c3ccc(C(F)(F)F)cc3)CC2)nc2c1nnn2Cc1ccc(F)cc1 79.1%, CCOc1cc(-c2cc(-c3ccc(N)cc3)nc(N)c2C#N)ccc1O 41.5%, CCc1ccc2[nH]c(O)c(N=NC3=NC(=O)CS3)c2c1 44%, O=C(NNc1nc2c(F)cccc2s1)c1cc(=O)c2ccccc2o1 58.6%, COC(=O)c1cccc(C#CC(NP(=O)(c2ccccc2)c2ccccc2)c2ccccc2)c1 (stereo not given) 35.1%, Cc1ccc2sc(NNC(=O)c3cc(=O)c4ccccc4o3)nc2c1C 68.1%, O=C(COC(=O)c1ccccc1Br)Nc1cc(S(=O)(=O)N2CCOCC2)ccc1N1CCCC1 52.1%, O=C(O)c1ccc(N=Nc2c(O)[nH]c3cc(Cl)ccc23)cc1 116%, COc1ccc2nc(-n3c(O)c(C4=c5ccccc5=NC4=O)[nH]c3=S)sc2c1 45.8%, CCn1c(CSc2nnc(-c3ccncc3)n2CCOC)nc2cc(C(=O)O)ccc21 51.1%, CCOc1cc(/C=C2\N=C(SCC)SC2=O)cc([N+](=O)[O-])c1OC(C)=O 47.5%

inhibition, inactive:
CCOc1cc(/C=N/NC(=O)c2cccc([N+](=O)[O-])c2)ccc1OS(=O)(=O)c1ccccc1 19.9%, CCN(CC)C(=O)C1c2ccccc2Oc2ccccc21 7.22%, Cc1cc(N/N=C/c2c(O)ccc3ccccc23)nc(-c2ccccc2O)n1 23.6%, COc1ccc(-c2cc(C(=O)N3CCN(C(=O)c4ccccc4F)CC3)[nH]n2)cc1 21.7%, CC1=CN2C(=N)/C(=C/c3ccc([N+](=O)[O-])o3)C(=O)N=C2S1 -6.58%, O=C1[C@@H]2Cc3c([nH]c4ccccc34)C(c3ccccc3)N2C(=O)CN1C1CC1 (stereo not given in full) 5.42%, CCc1cccc2cc3c(N)c(C(=O)Nc4ccc(S(=O)(=O)N5CCCC5)cc4)sc3nc12 -1.66%, O=C(Nc1cccc(-c2csc(Nc3ccc(Cl)cc3)n2)c1)c1cc([N+](=O)[O-])cc(C(F)(F)F)c1 -16.1%, CCN(CC)c1nc2c3c(nc4c(c3c1C#N)CC(=O)N4c1ccc(Cl)cc1)NC(C)=N2 9.8%, COc1ccc(Br)cc1CNc1ccc(O)cc1 9.35%
